In all, about 310,000 compounds went through this assay and about 14,000 (4.5%) showed an effect of 50% or more. Effects have a minus sign here. The entries come from a sample that favours strong results as a whole.
Each compound was assayed against human ether-à-go-go-related gene (hERG) potassium channel (human, UniProt Q12809) (assay: primary screen, population patch clamp on CHO cells stably expressing hERG; higher = less effect of the substance).
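Also: peak tail current of the secondary pulse compared with the same well before compound.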

human ether-à-go-go-related gene (hERG) potassium channel, sequence (Q12809 whole entry, looked up): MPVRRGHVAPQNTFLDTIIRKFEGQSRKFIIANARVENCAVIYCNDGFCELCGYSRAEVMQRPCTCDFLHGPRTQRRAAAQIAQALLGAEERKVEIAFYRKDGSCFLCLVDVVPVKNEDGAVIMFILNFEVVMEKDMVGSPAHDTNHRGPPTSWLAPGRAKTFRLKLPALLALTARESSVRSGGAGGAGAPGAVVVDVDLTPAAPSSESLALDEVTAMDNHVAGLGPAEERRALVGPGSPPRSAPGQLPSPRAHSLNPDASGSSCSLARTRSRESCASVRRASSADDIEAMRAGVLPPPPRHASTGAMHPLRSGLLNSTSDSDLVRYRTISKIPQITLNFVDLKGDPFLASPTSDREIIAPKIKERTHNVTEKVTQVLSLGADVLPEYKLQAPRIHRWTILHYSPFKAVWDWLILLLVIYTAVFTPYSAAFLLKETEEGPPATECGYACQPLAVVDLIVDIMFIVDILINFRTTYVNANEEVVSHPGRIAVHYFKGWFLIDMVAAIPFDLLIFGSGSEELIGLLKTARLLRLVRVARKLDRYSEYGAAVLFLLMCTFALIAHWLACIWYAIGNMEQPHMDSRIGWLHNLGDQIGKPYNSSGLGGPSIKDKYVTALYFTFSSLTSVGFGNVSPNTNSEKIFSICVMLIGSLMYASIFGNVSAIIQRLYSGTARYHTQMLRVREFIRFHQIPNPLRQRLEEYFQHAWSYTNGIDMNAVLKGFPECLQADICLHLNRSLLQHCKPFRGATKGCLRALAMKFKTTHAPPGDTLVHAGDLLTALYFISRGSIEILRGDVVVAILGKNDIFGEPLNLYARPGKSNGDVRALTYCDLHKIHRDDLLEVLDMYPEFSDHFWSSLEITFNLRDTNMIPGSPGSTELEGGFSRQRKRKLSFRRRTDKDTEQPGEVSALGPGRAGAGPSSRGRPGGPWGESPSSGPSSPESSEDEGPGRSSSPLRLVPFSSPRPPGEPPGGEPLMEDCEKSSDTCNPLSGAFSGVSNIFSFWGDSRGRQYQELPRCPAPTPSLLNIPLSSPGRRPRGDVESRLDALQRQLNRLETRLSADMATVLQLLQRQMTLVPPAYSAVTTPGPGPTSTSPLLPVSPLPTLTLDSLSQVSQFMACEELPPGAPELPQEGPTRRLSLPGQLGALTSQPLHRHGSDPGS

Compound | hERG current change (%, negative = inhibition) at 10uM [%]
COc1ccc(C(=O)C2CCCN(Cc3cnc(C)s3)C2)c(OC)c1 (centres unmarked) | -42.3
CCNC(=O)c1c(O)c2ccccc2[nH]c1=O | -62.5
Cc1ccc(CNCC(O)(c2ccccc2)c2ccccc2)cc1 | -33
Clc1ccc(-c2nc3nc4ccccc4nc3n2Cc2ccco2)cc1 | -12.3
CC(=O)c1cccc(NC(=O)CSc2ccc(-c3ccccn3)nn2)c1 | -13.6
Cc1cccc(NC(=O)c2ccc(NCC3CCCO3)c([N+](=O)[O-])c2)n1 (centres unmarked) | 14.2
O=C(c1cccs1)N1CCN(c2cc(Cl)ccc2Cl)CC1 | -33.8
COc1cc(C)c(CN2CCC(n3nccc3NC(=O)C3CC3)CC2)cc1C | -52.7
COC(=O)c1cc(-c2c(-c3ccc4c(c3)OCO4)noc2-c2ccsc2)cc([N+](=O)[O-])c1 | 10.7
CN1CCN(CCCCOc2cccc3ccccc23)CC1.Cl | -27.4
Cc1cc(-c2nnc(SCC(=O)Nc3ccccc3F)n2N)n[nH]1 | 13.8
Cc1ccc(-c2nc3ccccn3c2NCc2ccc3c(c2)OCO3)cc1 | -69.3
Br.O=C(CN1C2=NCCN2c2ccccc21)c1ccc(Br)s1 | -64.5
CCC(=O)N1CCN(c2ccc(NC(=O)c3cc4ccccc4o3)cc2)CC1 | -23.3
CN(Cc1ccccc1)C(=O)c1oc(=O)c2ccccc2c1-c1ccccc1 | -13.1
O=C(/C=C/Nc1ccc(S(=O)(=O)Nc2ncccn2)cc1)c1ccc2ccccc2c1 | 3.84
Cc1cccc(CSc2nc3c(cc2C#N)CCC3)c1 | 13.7
C=CCn1c(=O)c(C(=O)NC(C)c2ccccc2)c(O)c2ccccc21 (centres unmarked) | 18.3
Cn1cncc1COC(=O)c1ccc(Cl)cc1 | 5.21
CCCCCn1cc(C(=O)C(=O)N2CCOCC2)c2ccccc21 | -26.3
CC(C)COc1ccc(Br)cc1CNC(C)(C)C.Cl | -41.8
CC(C)C[C@H]1CN=C(Nc2ccccc2)N1CCC(C)c1ccccc1 (some centres unmarked) | -67

Compound | hERG current change (%, negative = inhibition) at 10uM [%]
CCCCn1c(SCC(=O)Nc2cc(C)on2)nnc1-c1cccs1 | -48.3
CCN(Cc1ccccc1)C(=O)CCc1nc(-c2ccc(C)cc2)no1 | -12.1
CCc1nc2c3cnn(-c4cc(Cl)ccc4C)c3ncn2n1 | 5.24
CCN(CC)S(=O)(=O)c1ccc(-c2nnc(SCc3nnc(-c4ccc(C)cc4)o3)o2)cc1 | 8.8
CC1CCN(S(=O)(=O)c2cccc(C(=O)N3CCN(c4ccc(F)cc4)CC3)c2)CC1 | -65.4
COCC(=O)N1CCCC(C(=O)c2ccc(Oc3ccccc3)cc2)C1 (centres unmarked) | -34.1
CN1CCN(CCC(C#N)(c2ccccc2)c2ccccc2)CC1.Cl | -62.9
CCOC(=O)C1CSC(CC(=O)Nc2ccc(OC(F)(F)F)cc2)C(=O)N1 (centres unmarked) | -56.3
Cc1cccc(CN2CCCC(C(=O)N3CCc4ccccc4C3)C2)c1.O=C(O)C(=O)O (centres unmarked) | -51.3
CCN(CC)CCN(C(=O)c1cc(Cl)sc1Cl)c1nc2cc3c(cc2s1)OCO3.Cl | -24.7
COc1ccccc1N1CCN(CCCNc2c(C)c(=O)n(C)c(=O)n2C)CC1 | -5.42
CCCC(=O)Nc1ccc(Oc2ccc(NC(=O)CCC)cc2)cc1 | 2.76
COc1cc(C2c3c(oc4c(C)cc(C)cc4c3=O)C(=O)N2Cc2cccnc2)ccc1O (centres unmarked) | 5.03
Cc1ccc(S(=O)(=O)Nc2ccc(N3CCOCC3)cc2)cc1C | 2.95
O=C(c1ccco1)N1CCN(CCCCN2C(=O)c3ccccc3C2=O)CC1 | -40
COc1ccc(C(=O)NNC(=O)CN2CCC(n3nnc4cc(C)ccc43)CC2)cc1 | -15
O=C(c1cc(COc2c(F)cccc2F)on1)N1CCN(C2CCCCC2)C(=O)C1 | -17.5
COCCCn1c(=NC(C)=O)c(C#N)cc2c(=O)n3cccc(C)c3nc21 | -49.7
COc1ccc(CCNC(=O)C2CCN(C(=O)c3ccccc3)CC2)cc1 | 2.13
NC(N)=N/N=C/c1ccc(N(c2ccccc2)c2ccccc2)cc1.O=[N+]([O-])O | -50.8
O=C(CN1CCN(c2ccccn2)CC1)Nc1ccc(OCc2ccccc2)cc1 | -45.3
Cl.OCCCCNCc1ccc(OCc2ccccc2Cl)cc1 | -15.9

Compound | hERG current change (%, negative = inhibition) at 10uM [%]
CCOc1ccc(NC(=O)C2CCCN(c3nc(C)cc(C)n3)C2)cc1 (centres unmarked) | 12.4
Cc1ccc(C(=O)NCc2n[nH]c(=S)n2-c2ccccc2)cc1[N+](=O)[O-] | 7.76
CCn1cc(CN2CCN(Cc3ccc(OC)c(C)c3C)C(CCO)C2)c(C)n1 (centres unmarked) | -23.1
CN1CCN(C(=O)Nc2ccc3c(c2)N(C)C(=O)c2ccccc2S3)CC1 | 8.57
COc1ccc2nc(NC(=O)C(NS(=O)(=O)c3cccs3)C(C)C)sc2c1 (centres unmarked) | 8.73
O=C(NN1CC(C(=O)OCc2ccccc2F)CC1=O)c1ccccc1 (centres unmarked) | -56.8
O=C(CCSc1ccc(Cl)cc1)N1CCN(c2ccc(O)cc2)CC1 | -23.8
COc1ccccc1NC(=O)c1ccc(S(=O)(=O)N2CCCC2)cc1 | -20.3
CCOC(=O)CN1C(=O)S/C(=C/c2ccco2)C1=O | 9.39
O=C(Nc1cccnc1Cl)c1cc([N+](=O)[O-])ccc1Cl | 9.09
CN1CCCCc2c1nc1ccccc1c2N.O=C(O)c1cncc(Br)c1 | -82.5
CCC(C)NC(=O)Cn1c(=O)sc2ccccc21 (centres unmarked) | 4.15
Cc1cccnc1NC(=O)CNC(=O)C12CC3CC(CC(Cl)(C3)C1)C2 | 13
CCCNC(=S)NC1CC2CCC(C1)N2Cc1ccccc1 (centres unmarked) | -35.7
CCOC(=O)c1c(NC(=O)CSc2nnc(Cc3csc(N)n3)n2C)sc(C)c1C | -51.8
O=C(NCc1ccco1)c1cc(-c2ccncc2)nc2ccccc12 | -18.5
CC1CCCCC1NC(=O)CCNS(=O)(=O)c1ccc2c(c1)CCC(=O)N2 (centres unmarked) | 6.25
O=C(NC(=O)c1ccccc1)Nc1ccccc1O | 14.7
CCOC(=O)N1CCN(C(=O)C2CC(=O)N(c3ccc(OC)cc3)C2c2ccc(OC)cc2)CC1 (centres unmarked) | -13.2
COc1ccc(S(=O)(=O)NCC(c2cccnc2)N2CCN(Cc3ccccc3)CC2)cc1C (centres unmarked) | -79.6
Cc1nn(C)cc1NC(=O)c1cc2nc(-c3ccco3)cc(C(F)(F)F)n2n1 | 4.66

From publication PMC4336329 (PLoS ONE, 2015)
